PLK1 PBD inh = qHTS for Inhibitors of PLK1-PDB (polo-like kinase 1 - polo-box domain): Primary Screen. Potency, µM, hits mostly inhibitors. Plk1 PBD binding of FITC phosphopeptide, fluorescence polarization. actives 2.8% (n = 360,000). Serine/threonine-protein kinase PLK1 (Homo sapiens), P53350. AID 720504, 2013; further: series mostly up to about 57 µM; nearly all actives have a fitted effect of over 65% in size
VDR inh = Inhibitors of the vitamin D receptor (VDR): qHTS; actives 0.93% (n = 400,000); Potency, µM, usual class: inhibitors; VDR-SRC2-3 peptide fluorescence polarization, 2 h
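Measured by FP: displacement of SRC2-3 coactivator peptide from VDR by library compounds, following a two-hour ambient incubation.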
G9a inh = qHTS Assay for Inhibitors of Histone Lysine Methyltransferase G9a; Potency, µM (series often up to 102 µM), usual class: inhibitors; G9a H3K9 monomethylation, AlphaScreen, 2 h; actives 8.8% (n = 350,000); Histone-lysine N-methyltransferase EHMT2 (Homo sapiens), Q96KQ7; AID 504332, 2011; further: nearly all actives have a fitted effect of over 75% in size
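Using a bead-based AlphaScreen, monomethylated H3K9 product from 2 h room-temperature reactions (G9a 20 nM, peptide 500 nM, SAM 20 uM) was detected with 0.5 ug/mL rabbit anti-H3K9me1 antibody.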
HP1b binding inh = HTS for Inhibitors of HP1-beta Chromodomain Interactions with Methylated Histone Tails. Chromobox protein homolog 1 (Homo sapiens), P83916. AlphaScreen HP1-beta / biotin-H3K9me3 peptide binding. Potency, µM (series often up to 114 µM), usual class: inhibitors. actives 0.56% (n = 390,000). AID 540317, 2011; further: nearly all actives have a fitted effect of over 70% in size
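Compound inhibition of the preformed complex between 50 nM HP1-beta and 50 nM biotinylated H3K9me3 peptide was read by AlphaScreen. Buffer was PBS pH 7.4 with 0.01% Tween-20. Incubations ran 30 min at room temperature, with 10 ug/mL donor/acceptor beads.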
BAZ2B block = qHTS Assay for Inhibitors of BAZ2B. Bromodomain adjacent to zinc finger domain protein 2B (Homo sapiens), Q9UIF8. AlphaScreen BAZ2B-H3K14Ac peptide displacement. Potency, µM (highest dose often 114 µM), actives largely listed as inhibitors. actives 4.4% (n = 360,000); further: nearly all actives have a fitted effect of over 60% in size
Target sequence (Q9UIF8 whole entry, looked up, the tested form may be a part): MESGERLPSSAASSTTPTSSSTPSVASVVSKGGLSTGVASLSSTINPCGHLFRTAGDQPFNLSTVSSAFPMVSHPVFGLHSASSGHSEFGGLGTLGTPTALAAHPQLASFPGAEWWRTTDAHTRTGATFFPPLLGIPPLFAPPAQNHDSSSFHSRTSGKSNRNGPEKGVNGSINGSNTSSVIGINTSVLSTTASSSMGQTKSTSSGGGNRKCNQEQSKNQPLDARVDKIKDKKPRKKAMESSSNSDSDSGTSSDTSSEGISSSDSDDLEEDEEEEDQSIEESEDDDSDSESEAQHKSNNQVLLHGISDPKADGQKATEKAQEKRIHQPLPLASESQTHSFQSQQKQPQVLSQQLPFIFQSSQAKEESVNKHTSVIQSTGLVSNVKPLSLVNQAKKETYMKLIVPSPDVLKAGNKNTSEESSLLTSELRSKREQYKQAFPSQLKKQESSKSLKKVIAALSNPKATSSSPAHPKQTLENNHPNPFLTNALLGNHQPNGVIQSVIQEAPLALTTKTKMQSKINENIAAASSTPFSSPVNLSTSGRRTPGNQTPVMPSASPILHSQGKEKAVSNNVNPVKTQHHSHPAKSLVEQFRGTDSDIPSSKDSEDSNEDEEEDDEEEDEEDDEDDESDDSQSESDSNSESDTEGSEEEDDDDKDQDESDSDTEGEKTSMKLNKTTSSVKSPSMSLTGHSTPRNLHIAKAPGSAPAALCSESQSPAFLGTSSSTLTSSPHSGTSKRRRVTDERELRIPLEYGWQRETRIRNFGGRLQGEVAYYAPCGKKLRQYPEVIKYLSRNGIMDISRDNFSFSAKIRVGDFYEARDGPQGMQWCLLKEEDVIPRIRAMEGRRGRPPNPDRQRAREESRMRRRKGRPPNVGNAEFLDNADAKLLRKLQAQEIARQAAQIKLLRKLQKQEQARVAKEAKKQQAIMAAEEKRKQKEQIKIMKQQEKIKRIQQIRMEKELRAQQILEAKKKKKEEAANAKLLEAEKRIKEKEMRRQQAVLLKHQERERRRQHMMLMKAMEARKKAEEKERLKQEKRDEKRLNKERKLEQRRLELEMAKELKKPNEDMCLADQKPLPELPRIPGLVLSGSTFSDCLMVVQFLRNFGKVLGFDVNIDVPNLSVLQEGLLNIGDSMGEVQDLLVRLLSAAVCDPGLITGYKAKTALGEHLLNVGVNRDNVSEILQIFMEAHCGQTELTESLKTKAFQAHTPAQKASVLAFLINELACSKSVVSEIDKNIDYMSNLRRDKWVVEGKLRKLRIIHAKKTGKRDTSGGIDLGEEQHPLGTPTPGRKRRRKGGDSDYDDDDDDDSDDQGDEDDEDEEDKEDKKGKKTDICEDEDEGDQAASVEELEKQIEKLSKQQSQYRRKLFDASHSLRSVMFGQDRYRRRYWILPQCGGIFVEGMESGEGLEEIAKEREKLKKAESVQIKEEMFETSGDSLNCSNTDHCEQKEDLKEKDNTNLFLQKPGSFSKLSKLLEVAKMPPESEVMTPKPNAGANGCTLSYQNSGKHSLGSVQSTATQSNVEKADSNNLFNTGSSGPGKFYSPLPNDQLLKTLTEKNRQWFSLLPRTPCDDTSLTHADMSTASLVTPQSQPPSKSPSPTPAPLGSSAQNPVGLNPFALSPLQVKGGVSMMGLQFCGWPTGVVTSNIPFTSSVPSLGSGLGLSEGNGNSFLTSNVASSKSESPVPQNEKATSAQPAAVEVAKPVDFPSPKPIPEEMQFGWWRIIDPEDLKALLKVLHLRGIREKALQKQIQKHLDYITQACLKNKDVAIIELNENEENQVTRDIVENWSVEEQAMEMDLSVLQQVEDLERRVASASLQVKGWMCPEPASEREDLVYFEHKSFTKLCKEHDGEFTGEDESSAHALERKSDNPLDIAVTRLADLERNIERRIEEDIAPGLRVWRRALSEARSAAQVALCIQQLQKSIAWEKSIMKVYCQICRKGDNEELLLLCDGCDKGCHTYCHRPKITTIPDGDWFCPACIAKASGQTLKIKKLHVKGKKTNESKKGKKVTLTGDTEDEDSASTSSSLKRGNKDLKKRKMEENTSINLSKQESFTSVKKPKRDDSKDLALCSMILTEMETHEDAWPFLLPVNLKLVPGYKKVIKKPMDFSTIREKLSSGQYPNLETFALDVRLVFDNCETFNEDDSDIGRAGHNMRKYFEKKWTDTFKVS
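Compounds, titrated to a top concentration of 110 uM, were incubated 30 min at room temperature with preformed BAZ2B/acetyl-K14 H3 peptide complex (50 nM each). Proximity signal was measured by AlphaScreen after 20 min with beads.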
JMJD2A Tudor = qHTS Assay for Inhibitors of JMJD2A-Tudor Domain | actives 4.4% (n = 390,000) | Lysine-specific demethylase 4A (Homo sapiens), O75164 | AlphaScreen JMJD2A-Tudor / H3K4me3 peptide binding | Potency, µM (series often up to 114 µM), hits mostly inhibitors | AID 504339, 2011; further: nearly all actives have a fitted effect of over 50% in size
Hits are given with their value; 0 = inactive; ? = inconclusive; - = no result given; ! = a repeat was not active; [ ] = another dose, or the depositor's remark. The list is not random: actives were taken first. Their share in the collection is about 11%. The call rests on the fitted dose curve; in most records, active means well fitted curve in the direction sought with a large enough effect; inconclusive means small, poorly fitted or top-dose-only effect, or another doubt; inactive means no such curve, though single readings can be large; an effect the other way counts as inactive or inconclusive.

SMILES	PLK1 PBD inh	VDR inh	G9a inh	HP1b binding inh	BAZ2B block	JMJD2A Tudor
C#CCOCCOCCOCCNc1nc(N2CCN(C(=O)[C@H]([C@@H](C)CC)n3cc([C@@H](N)Cc4ccc(O)cc4)nn3)CC2)nc(N2CCN(C(=O)[C@H]([C@@H](C)CC)n3cc([C@@H](N)CC(C)C)nn3)CC2)n1	0	0	0	0	?	45µM
c1ccc(-c2csc(Nc3cccnc3)n2)nc1	0	0	?	0	?	?
O=C(Nc1cccc(Oc2ccccc2)c1)C1Cc2c(-c3ccc4c(c3)OCO4)ccnc2O1 (stereo not drawn)	0	-	-	-	-	-
Oc1cccc(C(Nc2ccccn2)c2ccc3cccnc3c2O)c1Cl (stereo not drawn)	-	0	?	0	22µM	22µM
COc1cc(OC)c(N(C)C(=O)CSc2c3c(nc4ccc(Cl)cc24)CCCC3)cc1Cl	-	0	?	0	-	0
CCc1nnc(NC(=O)c2ccc3ccccc3n2)s1	0	0	50.1µM	0	0	0
O=C(O)Cc1sc(N/N=C\c2ccccc2)nc1-c1ccccc1	11.9µM	0	3.16µM	0	?	?
Clc1ccc(CN2CCN(c3ncnc4scc(-c5cccs5)c34)CC2)cc1	0	0	32µM	0	0	0
CCOC(=O)c1nn(-c2ccc(F)cc2)c2c1CC/C2=C/c1ccccc1	0	0	71µM	0	0	0
CCSc1nc2sc3c(c2c(=O)n1C1CCCCC1)CCN(C)C3	0	0	?	0	0	0
CC(=O)/C(=N\Nc1ccccc1Cl)Sc1nnc(-c2ccccc2)n1-c1ccccc1	0	0	8.91µM	0	0	0
NC(Cc1ccc(Cl)cc1)C(=O)O (stereo not drawn)	-	0	9.5µM!	-	-	-
CCN1CCN(C(=O)C2CCN(S(=O)(=O)c3ccc(Br)cc3)CC2)CC1	0	0	0	0	0	0
COc1ccc(OC)c(CN2C(=O)CSCC2(C)C(=O)NCc2ccccc2)c1 (stereo not drawn)	0	-	-	-	-	-
CCCc1ccc(OCC(=O)Nc2sc(C(=O)OCC)c(C)c2C(=O)OCC)cc1	-	0	0	0	0	0
CCOC(=O)C1CCN(Cc2ccc(OCc3ccccc3)c(OC)c2)CC1	0	0	50µM	0	0	0
CCn1c2ccc(F)cc2c2nnc(NN)nc21	0	0	50.1µM	0	?	?
CN(CC(=O)N1CC=C(c2ccccc2)CC1)S(=O)(=O)c1ccc2c(c1)c(=O)n(C)c(=O)n2C	0	0	45µM	0	0	0
O=C(NNS(=O)(=O)c1ccccc1[N+](=O)[O-])c1cccnc1	27µM	?	-	0	?	0[11.4 µM]
O=C(/C=C/c1ccccc1)COC(=O)c1ccccc1	0	10µM	-	0	-	0
OCCNCCCCOc1cccc(Br)c1	0	?	0	0	0	0
Cc1ccc(C(=O)NCCCNCCCN(C)C)cn1	0	0	?	0	?	50µM
CCCCC(=O)NC1=C(C(=O)OC)SCC1	0	0	4.5µM	0	?	?
CC1CC(N(C(=O)c2ccc(Cl)cc2)c2ccccc2)c2ccccc2N1C(=O)c1ccco1 (stereo not drawn)	0	0	45µM	0	0	0
OC(CN1CCC(Cc2ccccc2)CC1)C(F)(F)F (stereo not drawn)	0	0	0[0.501 µM]	0	0	0
SMILES	PLK1 PBD inh	VDR inh	G9a inh	HP1b binding inh	BAZ2B block	JMJD2A Tudor
CN1CCN(S(=O)(=O)c2ccc(NC(=O)Cc3cccs3)cc2)CC1	0	0	0[12.7 µM]	0	0	0
COc1ccccc1OCC(=O)NCC1CCCN(C(=O)c2ccccc2SC)C1 (stereo not drawn)	3.4µM	?	0	0	0	?
CC(C)Sc1nc(N)c2c3c(sc2n1)CN(C)CC3	26.7µM	0	3.16µM	0	0	0
O=C(NCCS(=O)(=O)N1CCN(c2ccc(F)cc2)CC1)c1cc(=O)c2ccccc2o1	-	0	0	0	0	0
O=C(CSc1ccc2nnc(-c3ccc(Cl)cc3)n2n1)N1CCCc2ccccc21	0	0	32µM	0	0	0
CN(C)C(=O)c1ccc(-c2ccc3ncnc(N(C)C)c3c2)cc1	-	0	0[0.501 µM]	-	-	-
C[C@@H]1CN([C@H](C)CO)C(=O)CCCn2cc(nn2)CO[C@H]1CN(C)C(=O)Nc1ccccc1C(F)(F)F	0	-	-	-	-	-
COC(=O)c1sccc1NC(=O)CN(C)NS(=O)(=O)c1ccc([N+](=O)[O-])cc1	23.8µM	0	0	0	0	56.2µM
Cc1ccc(OCc2ccc(-c3nc(C#N)c(N4CCN(c5cccc(Cl)c5)CC4)o3)o2)cc1	-	0	0	0	0	0
CC1CCN(S(=O)(=O)c2ccc3c(c2)N(CC(=O)N2CCN(c4ccccc4)CC2)C(=O)CO3)CC1	-	0	0	0	0	0
COc1c(/C=N/NC(=O)c2ccncc2)c(CCN(C)C(C)=O)cc2c1OCO2	0	0	50.1µM	0	0	0
Cc1ccc(N=C2NC(=O)/C(=C\c3cccs3)S2)cc1C	0	0	2.8µM	0	0	?
CCCC(=O)Oc1ccc(C2NC(=O)c3ccccc3O2)cc1OC (stereo not drawn)	0	0	0[0.501 µM]	0	0	0
CC(=O)NC(c1ccc(F)c(F)c1)c1nc(-c2cccs2)cs1 (stereo not drawn)	0	-	-	-	-	-
C=C1CCN(C(Cc2ccccc2)C(=O)NCc2ccc(Cl)cc2)S(=O)(=O)c2ccccc21 (stereo not drawn)	-	0	-	0	-	0
COC(=O)C(NNc1ccccc1C)(NC(=O)c1ccc(F)cc1)C(F)(F)F (stereo not drawn)	26.7µM	0	3.16µM	?	0	?
Cc1ccc(-c2n[nH]c3c2CCC3)cc1	0	0	0	0	0	0
CCOc1ccc(C2C(C#N)=C(N)SC(N)=C2C#N)c(OCC)c1	0	?	14µM	0	0	?
S=C(Nc1ccccc1)Nc1nccs1	0	?	26.7µM!	0	0	?
COc1ccc(C2/C(=C(/O)c3ccccc3)C(=O)C(=O)N2CCO)cc1 (stereo not drawn)	0	0	45µM	0	0	0
CCc1c2c(nc3ccc4c(c13)OCCO4)-c1nc3ccccc3c(=O)n1C2	-	0	-	0	-	0
Nc1c(S(=O)(=O)O)cc(Nc2ccc(Nc3nc(Cl)nc(Nc4ccc(S(=O)(=O)O)cc4)n3)c(S(=O)(=O)O)c2)c2c1C(=O)c1ccccc1C2=O	-	?	1µM	-	-	-
CC(=O)Nc1ccc(S(=O)(=O)NCc2nc(-c3ccccc3Cl)no2)cc1	0	0	0	0	0	0

From PubChem BioAssay
